PubChem BioAssay (EPA / NIEHS)
Several values for one entry are separate records, joined by “and”; a condition that tells them apart may be missing. Equal values may be shown once. Where a structure was tested more than once in an assay, its records may differ in their call. Activity calls are given as the source filed them. Rule for the calls: active = hit-call score of the fitted dose curve at least 0.9, where 1 is the maximum; inactive = score below 0.9.

target: Aryl hydrocarbon receptor (Homo sapiens) (UniProt P35869); experiment: ATG_Ahr_CIS: Attagene CIS-FACTORIAL HepG2 Assay for human Aryl Hydrocarbon Receptor (Ahr) (AID 2282930); details: HepG2 AhR cis-factorial reporter transcription; actives raise or lower the signal
Sequence (P35869 whole entry, looked up): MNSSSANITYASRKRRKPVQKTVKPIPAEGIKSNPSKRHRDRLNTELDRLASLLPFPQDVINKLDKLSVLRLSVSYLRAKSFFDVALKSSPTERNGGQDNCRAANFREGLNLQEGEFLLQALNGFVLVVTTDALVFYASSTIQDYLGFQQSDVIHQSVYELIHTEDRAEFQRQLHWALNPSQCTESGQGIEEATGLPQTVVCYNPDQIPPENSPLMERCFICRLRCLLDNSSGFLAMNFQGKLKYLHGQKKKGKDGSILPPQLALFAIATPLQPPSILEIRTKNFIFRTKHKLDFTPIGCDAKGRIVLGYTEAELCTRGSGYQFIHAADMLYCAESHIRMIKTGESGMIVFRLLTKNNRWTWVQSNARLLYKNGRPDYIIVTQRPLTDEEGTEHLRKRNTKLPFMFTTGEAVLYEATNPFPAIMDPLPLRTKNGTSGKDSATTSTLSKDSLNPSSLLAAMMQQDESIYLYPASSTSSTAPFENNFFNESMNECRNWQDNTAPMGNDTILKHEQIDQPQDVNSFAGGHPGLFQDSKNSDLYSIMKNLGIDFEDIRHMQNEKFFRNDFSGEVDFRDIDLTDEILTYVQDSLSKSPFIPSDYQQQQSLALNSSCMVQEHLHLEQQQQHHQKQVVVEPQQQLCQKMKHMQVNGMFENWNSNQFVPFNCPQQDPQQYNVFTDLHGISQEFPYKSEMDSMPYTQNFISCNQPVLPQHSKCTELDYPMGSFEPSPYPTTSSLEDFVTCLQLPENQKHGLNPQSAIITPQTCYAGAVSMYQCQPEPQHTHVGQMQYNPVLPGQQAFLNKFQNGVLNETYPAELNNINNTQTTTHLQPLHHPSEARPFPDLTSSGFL
Experimental: ATG_CIS is a cell-based, multiplexed-readout assay that uses HepG2, a human liver cell line, with measurements taken at 24 hours after chemical dosing in a 24-well plate.ATG_Ahr_CIS is one of 52 assay component(s) measured or calculated from the ATG_CIS assay. It is designed to make measurements of mRNA induction, a form of inducible reporter, as detected with fluorescence intensity signals by Reverse transcription polymerase chain reaction (RT-PCR) and Capillary electrophoresis technology.Data from the assay component ATG_Ahr_CIS was analyzed into 1 assay endpoint. This assay endpoint, ATG_Ahr_CIS, was analyzed with bidirectional fitting relative to DMSO as the negative control and baseline of activity. Using a type of inducible reporter, measures of mRNA for gain or loss-of-signal activity can be used to understand the reporter gene at the transcription factor-level as they relate to the gene AHR. Furthermore, this assay endpoint can be referred to as a primary readout, because this assay has produced multiple assay endpoints where this one serves a reporter gene function. To generalize the intended target to other relatable targets, this assay endpoint is annotated to the dna binding intended target family, where the subfamily is basic helix-loop-helix protein.
Human liver HepG2 cells are transiently transfected with multiple reporter transcription units (MRTUs) in 6-well plates using FuGene 6 reagent (Roche; 3 ml FuGene/1 mg DNA). The MRTU constructs are regulated by a cis-regulating element (promoter). […] A major difference between the CIS and TRANS system is that in CIS activities of endogenous TFs are measured, whereas the TRANS assay evaluates changes in activities of exogenous, chimeric NR-Gal4 proteins. […] At the end of 24 hour incubation, total RNA was isolated using TriZol reagent (Invitrogen). The isolated RNA is then reverse-transcribed using oligo(dT) primer and Mo-MLV reverse transcriptase (Invitrogen) with DNAse I (Ambion) treatment for 30 min. The one-tenth of the produced cDNA was amplified by PCR using Taq DNA polymerase (Invitrogen) and two reporter sequence-specific primers. The PCR products were fluorescently labeled by primer extension with 6-arboxyfluorescein (6-FAM) 5'-labeled reporter sequence-specific primer (2 min at 95 C, 20 s at 68 C and 10 min at 72 C) and these products were digested with 5U of HpaI (New England Biolabs) for 2h at 37 C. […] The raw capillary electrophoresis data was processed using Attagraph software (Attagene).

outcome, inactive:
OCC(F)(F)C(F)(F)C(F)(F)C(F)(F)C(F)(F)C(F)(F)C(F)(F)C(F)(F)C(F)(F)C(F)(F)C(F)(F)F
NNC(=O)CCCCC(=O)NN
CN(CCO)S(=O)(=O)C(F)(F)C(F)(F)C(F)(F)C(F)(F)C(F)(F)C(F)(F)C(F)(F)C(F)(F)F
NC(=NCCCCCCN=C(N)/N=C(\N)Nc1ccc(Cl)cc1)/N=C(\N)Nc1ccc(Cl)cc1
COc1cc([N+](=O)[O-])ccc1N
O=C(F)C(F)(F)C(F)(F)C(F)(F)C(F)F
FC(F)(F)C1(F)C(F)(F)C(F)(F)C(F)(F)C1(F)F
CC1CNCC(C)O1 (stereo not given)
C=COC(=O)C(C)(C)CCCCCC
O=C(O)C(F)(F)OC(F)(F)C(F)(F)OC(F)(F)C(F)(F)OC(F)(F)C(F)(F)C(F)(F)C(F)(F)F
CCCCCCC(C)(C)C(=O)O
O=S(=O)(O)c1ccc2cc(O)ccc2c1
CCN(CC)CC
C=CC(=O)OCC(CO)(COCC(COC(=O)C=C)(COC(=O)C=C)COC(=O)C=C)COC(=O)C=C
COC(=O)C(F)(F)C(F)(F)C(F)(F)C(F)(F)C(F)(F)F
Cc1cc(C(=C2C=CC(=Nc3ccc(S(=O)(=O)O)cc3)C=C2)c2ccc(Nc3ccc(S(=O)(=O)O)cc3)cc2)cc(S(=O)(=O)O)c1N
Cc1ccccc1C(OCCN(C)C)c1ccccc1 (stereo not given)
Oc1ccc(Cc2ccccc2O)cc1
C=CC(=C)CC/C=C(\C)CCC=C(C)C
CC1CCC(C(=O)O)CC1 (stereo not given)
FC(F)(F)C(F)(F)C(F)(F)Br
C=CC(=O)OCCC(F)(F)C(F)(F)C(F)(F)C(F)(F)C(F)(F)C(F)(F)C(F)(F)C(F)(F)F
CCOC(OCC)C(=O)c1ccccc1
C=CC(C)(CCC=C(C)C)OC(C)=O (stereo not given)
Cc1cccc2c1ccc1ccccc12
O=C(NO)c1ccccc1
Nc1ccn([C@@H]2O[C@H](CO)[C@@H](O)C2O)c(=O)n1 (stereo not given in full)
O=C1OC(=O)c2cc(-c3ccc4c(c3)C(=O)OC4=O)ccc21
CC(C)(C)c1ccc(O)c(O)c1
NS(=O)(=O)O
CCCCCCCCCCCCOC(=O)c1cc(O)c(O)c(O)c1

AC50, active:
O=C(CC(=O)C(F)(F)C(F)(F)C(F)(F)F)c1cccs1 11.4 µM and 50 µM
NC(=NCCCCCCN=C(N)/N=C(\N)Nc1ccc(Cl)cc1)/N=C(\N)Nc1ccc(Cl)cc1 21.9 µM
O=C1c2ccc(O)c(O)c2C(=O)c2c(O)ccc(O)c21 0.0722 µM
c1cc2cccc3c4cccc5cccc(c(c1)c23)c54 17.6 µM
C[N+](C)(CCCNS(=O)(=O)CCC(F)(F)C(F)(F)C(F)(F)C(F)(F)C(F)(F)C(F)(F)F)CC(=O)[O-] 0.0224 µM
CCCCCc1ccc(O)cc1 15 µM
CC1COCc2cc3c(cc21)C(C)(C)C(C)C3(C)C (stereo not given) 91.3 µM
O=C(NO)c1ccccc1 19 µM and 22.3 µM
CC(C)(C)c1ccc(O)c(O)c1 20 µM
